For 12 compounds, Potency and max activation results are on record in PubChem BioAssay (Tox21).

Values without a mark were called inactive. Results filed as inconclusive are left out. Activity calls are given as the source filed them. The call rests on the fitted dose curve; in most records, active means well fitted curve in the direction sought with a large enough effect in the repeat runs; inconclusive means weak or mixed curves; inactive means no such curve, though single readings can be large; an effect the other way counts as inactive or inconclusive.

The nature of assay [1]: Caspase-3/7 induction in HepG2 cells by small molecules, qHTS assay (AID 1346978). Further: nearly all actives have a fitted effect of over 15% in size. In outline: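 Wild-type HepG2 cells, 2,000/well, settled 5 hr at 37 C and 5% CO2, then compound-treated for 17 hr; caspase-3/7 activity read by luminescent Caspase-Glo 3/7 after 30 min at room temperature.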
A short description of assay [2]: Caspase-3/7 induction in CHO-K1 cells by small molecules, qHTS cell viability counter screen (AID 1346979). Further: nearly all actives have a fitted effect of over 35% in size. Further: potency means the concentration at half of the fitted maximal effect. In outline:
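Wild-type CHO-K1 cells were seeded at 1,500 per well, rested 5hr at 37 C, then exposed to compounds in DMSO. After 16hr, CellTiter-Fluor reagent was added and fluorescence read 1hr later as the viability measure.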

The nature of assay [3]: Caspase-3/7 induction in CHO-K1 cells by small molecules, qHTS assay (AID 1346980). Further: nearly all actives have a fitted effect of over 15% in size. In outline: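 Wild-type CHO-K1 cells exposed to compounds for 17hr at 37 C, 5% CO2. Caspase-3/7 activity then measured by Caspase-Glo 3/7 luminescence after 30min at room temperature.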
The nature of assay [4]: Caspase-3/7 induction in HepG2 cells by small molecules, qHTS cell viability counter screen (AID 1346981). Further: nearly all actives have a fitted effect of over 30% in size. Further: potency means the concentration at half of the fitted maximal effect. In outline:
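In this quantitative HTS counter screen, compounds delivered in DMSO were left on unmodified HepG2 cells for 16 hr at 37 C. Viability was then determined fluorometrically with CellTiter-Fluor, in parallel with caspase-3/7 induction in the same wells.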

In assay [5] the target is Nuclear receptor subfamily 1 group I member 2 (Homo sapiens) (UniProt O75469). The assay is described as follows: Human pregnane X receptor (PXR) small molecule agonists, qHTS assay (AID 1346982). Further: nearly all actives have a fitted effect of over 35% in size. Further: potency means the concentration at half of the fitted maximal effect. In outline:
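Reporter HepG2 cells expressing PXR-Luc are cultured in charcoal-stripped FBS (5%), treated with compounds for 24 hr at 37 C, and assayed by ONE-Glo luminescence after 30 min at room temperature.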

For assay [6], the target named is Cytochrome P450 2D6 (Homo sapiens) (UniProt P10635). The assay is described as follows: Cytochrome P450 Family 2 Subfamily D Member 6 (CYP2D6) small molecule antagonists: luciferase reporter qHTS assay (AID 1671196). Further: nearly all actives have a fitted effect of over 50% in size. Further: potency means the concentration at half of the fitted maximal effect. In outline: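 Test chemicals meet CYP2D6 plus proluciferin substrate (10 min, RT); NADPH regenerating solution then drives turnover for 1 h. Detection reagent halts the reaction; luminescence measured after 20 min.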
Cytochrome P450 2D6 (Homo sapiens), sequence (P10635 whole entry, looked up): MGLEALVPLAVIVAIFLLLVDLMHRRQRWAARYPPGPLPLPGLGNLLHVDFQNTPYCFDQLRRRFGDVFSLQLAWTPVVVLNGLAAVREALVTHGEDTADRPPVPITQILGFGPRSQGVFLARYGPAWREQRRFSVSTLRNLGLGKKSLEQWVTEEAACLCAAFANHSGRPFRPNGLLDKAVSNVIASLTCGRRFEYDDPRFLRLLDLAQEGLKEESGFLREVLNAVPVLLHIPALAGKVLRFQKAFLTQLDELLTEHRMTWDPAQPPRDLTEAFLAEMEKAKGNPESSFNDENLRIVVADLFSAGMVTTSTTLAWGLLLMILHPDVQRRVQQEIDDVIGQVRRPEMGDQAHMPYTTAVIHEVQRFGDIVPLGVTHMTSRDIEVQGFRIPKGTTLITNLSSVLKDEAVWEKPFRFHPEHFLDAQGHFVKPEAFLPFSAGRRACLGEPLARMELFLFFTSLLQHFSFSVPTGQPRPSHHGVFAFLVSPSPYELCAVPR

The target of assay [7] is Cytochrome P450 2C19 (Homo sapiens) (UniProt P33261). As to the kind of experiment: Cytochrome P450 Family 2 Subfamily C Member 19 (CYP2C19) small molecule antagonists: luciferase reporter qHTS assay (AID 1671197). Further: nearly all actives have a fitted effect of over 65% in size. Further: potency means the concentration at half of the fitted maximal effect. In outline:
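P450-Glo CYP2C19 screening system; proluciferin substrate; DMSO compound stocks; 10 min RT preincubation; NADPH regeneration, 1 h at 37C; luciferin detection reagent, 20 min RT; luminescence as RLU.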

Assay [8] in a line: Human pregnane X receptor (PXR) small molecule agonists, qHTS cell viability counter screen (AID 1346977). Further: nearly all actives have a fitted effect of over 50% in size. In outline: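 PXR-Luc HepG2 cells in medium with 5% charcoal-stripped FBS were pre-incubated 5hr, then exposed to compounds for 24hr at 37C. Viability was read in the same wells by CellTiter-Fluor fluorescence, reagent added after 23hr with a 1hr incubation.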
In assay [9] the target is Voltage-gated inwardly rectifying potassium channel KCNH2 (Homo sapiens) (UniProt Q12809). As to the kind of experiment: Human Ether-a-go-go-Related Gene (hERG) channel small molecule antagonists: fluorescence cell-based qHTS assay (AID 1671200). Further: nearly all actives have a fitted effect of over 50% in size. Further: potency means the concentration at half of the fitted maximal effect. In outline:
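U2OS cells expressing the channel were plated at 1000 cells/well, incubated overnight at 37 C, then loaded with FluxOR II thallium-sensitive dye for 1 h at room temperature in the dark, with a further 10 min at room temperature before stimulation.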

The target in assay [10] is Cytochrome P450 3A4 (Homo sapiens) (UniProt P08684). The assay is described as follows: Cytochrome P450 Family 3 Subfamily A Member 4 (CYP3A4) small molecule antagonists: luciferase reporter qHTS assay (AID 1671201). Further: nearly all actives have a fitted effect of over 50% in size. Further: potency means the concentration at half of the fitted maximal effect. In outline:
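P450-Glo CYP3A4 system with proluciferin substrate; compounds preincubated 10 min RT with enzyme-substrate mix, then NADPH regeneration added for 1 h RT. Detection reagent 20 min, luminescence read as relative luminescence units.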

The target in assay [11] is Nuclear receptor subfamily 1 group I member 2 (Rattus norvegicus) (UniProt Q9R1A7). The assay is described as follows: Rat pregnane X receptor (rPXR) activation by small molecules, qHTS assay (AID 1346983). Further: nearly all actives have a fitted effect of over 20% in size. The settings on record: rPXR luciferase reporter cells, One-Glo luminescence, 24 h; max activation: hits give high values. In outline:
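Cell-based rPXR activation assay: rPXR cells, 2,000 per well, rested 5hr at 37 C, then exposed to compounds in DMSO for 24 hr at 37 C. Luciferase activity read by One-Glo luminescence after 30 min at room temperature.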

Assay [12] deals with Cytochrome P450 2C9 (Homo sapiens) (UniProt P11712). As to the kind of experiment: Cytochrome P450 Family 2 Subfamily C Member 9 (CYP2C9) small molecule antagonists: luciferase reporter qHTS assay (AID 1671198). Further: nearly all actives have a fitted effect of over 50% in size. Further: potency means the concentration at half of the fitted maximal effect. In outline: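 P450-Glo proluciferin substrate with CYP2C9 enzyme; 10 min RT preincubation, then NADPH regeneration 1 h at 37C; luciferin detection reagent 20 min RT, luminescence in relative luminescence units.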
Cytochrome P450 2C9 (Homo sapiens), sequence (P11712 whole entry, looked up): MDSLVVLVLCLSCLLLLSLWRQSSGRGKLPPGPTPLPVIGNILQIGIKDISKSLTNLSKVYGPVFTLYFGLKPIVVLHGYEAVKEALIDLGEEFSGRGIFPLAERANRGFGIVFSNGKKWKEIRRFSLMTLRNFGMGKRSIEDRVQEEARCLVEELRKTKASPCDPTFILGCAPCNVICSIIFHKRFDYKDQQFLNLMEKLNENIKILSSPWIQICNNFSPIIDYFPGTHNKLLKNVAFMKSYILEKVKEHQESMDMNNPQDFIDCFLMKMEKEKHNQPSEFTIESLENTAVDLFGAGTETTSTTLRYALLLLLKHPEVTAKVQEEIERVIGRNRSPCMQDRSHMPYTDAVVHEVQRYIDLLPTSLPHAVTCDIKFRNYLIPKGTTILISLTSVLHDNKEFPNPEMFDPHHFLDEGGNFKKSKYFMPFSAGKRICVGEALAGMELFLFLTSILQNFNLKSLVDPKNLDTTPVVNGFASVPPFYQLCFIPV

Assay [13] addresses Cytochrome P450 1A2 (Homo sapiens) (UniProt P05177). As to the kind of experiment: Cytochrome P450 Family 1 Subfamily A Member 2 (CYP1A2) small molecule antagonists: luciferase reporter qHTS assay (AID 1671199). Further: nearly all actives have a fitted effect of over 50% in size. Further: potency means the concentration at half of the fitted maximal effect. In outline: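 Steps: enzyme-substrate mix dispensed; test compounds and furafylline control pinned in; 10 min room temperature; NADPH regeneration solution added, 1 h; reaction stopped with luciferin detection reagent; luminescence read after 20 min.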
On the % scale 0 is the no-effect control and ±100 the full control effect.

Cytochrome P450 1A2 (Homo sapiens), sequence (P05177 whole entry, looked up): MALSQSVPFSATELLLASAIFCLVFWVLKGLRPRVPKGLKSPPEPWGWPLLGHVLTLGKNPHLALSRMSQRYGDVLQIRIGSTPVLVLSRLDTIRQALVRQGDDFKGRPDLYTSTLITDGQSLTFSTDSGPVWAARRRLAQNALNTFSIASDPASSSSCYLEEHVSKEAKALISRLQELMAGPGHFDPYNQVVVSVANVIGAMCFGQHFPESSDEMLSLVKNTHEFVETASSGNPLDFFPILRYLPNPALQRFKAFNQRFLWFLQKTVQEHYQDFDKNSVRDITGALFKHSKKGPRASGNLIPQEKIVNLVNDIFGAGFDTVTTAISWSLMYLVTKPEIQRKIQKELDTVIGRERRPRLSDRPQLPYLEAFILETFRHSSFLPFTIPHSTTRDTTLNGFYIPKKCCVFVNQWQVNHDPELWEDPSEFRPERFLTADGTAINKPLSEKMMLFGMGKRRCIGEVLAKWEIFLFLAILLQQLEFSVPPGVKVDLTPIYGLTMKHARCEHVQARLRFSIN
Nuclear receptor subfamily 1 group I member 2 (Homo sapiens), sequence (O75469 whole entry, looked up): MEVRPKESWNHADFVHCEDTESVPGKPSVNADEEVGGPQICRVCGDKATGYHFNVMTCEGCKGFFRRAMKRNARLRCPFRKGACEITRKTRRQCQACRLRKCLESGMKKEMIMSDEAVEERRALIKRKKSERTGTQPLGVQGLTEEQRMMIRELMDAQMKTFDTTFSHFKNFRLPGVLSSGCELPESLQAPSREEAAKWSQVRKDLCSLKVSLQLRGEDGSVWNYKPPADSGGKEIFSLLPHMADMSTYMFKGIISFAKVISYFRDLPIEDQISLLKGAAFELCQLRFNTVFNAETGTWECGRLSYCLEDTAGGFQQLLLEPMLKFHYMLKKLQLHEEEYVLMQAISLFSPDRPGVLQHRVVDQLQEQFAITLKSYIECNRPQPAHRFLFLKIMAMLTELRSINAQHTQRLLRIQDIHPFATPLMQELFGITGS
Cytochrome P450 3A4 (Homo sapiens), sequence (P08684 whole entry, looked up): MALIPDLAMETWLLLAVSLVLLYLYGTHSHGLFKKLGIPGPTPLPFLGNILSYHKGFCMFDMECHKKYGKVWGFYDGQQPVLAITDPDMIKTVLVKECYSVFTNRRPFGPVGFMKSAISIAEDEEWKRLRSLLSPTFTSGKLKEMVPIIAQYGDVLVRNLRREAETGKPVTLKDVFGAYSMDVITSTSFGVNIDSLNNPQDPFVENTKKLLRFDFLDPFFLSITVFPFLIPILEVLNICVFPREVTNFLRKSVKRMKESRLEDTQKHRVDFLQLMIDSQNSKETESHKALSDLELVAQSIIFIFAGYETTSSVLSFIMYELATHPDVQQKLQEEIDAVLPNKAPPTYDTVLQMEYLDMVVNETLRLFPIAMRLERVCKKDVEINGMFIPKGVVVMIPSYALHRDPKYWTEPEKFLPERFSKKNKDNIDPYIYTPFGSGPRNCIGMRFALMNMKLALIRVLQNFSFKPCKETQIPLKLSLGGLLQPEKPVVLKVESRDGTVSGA
Voltage-gated inwardly rectifying potassium channel KCNH2 (Homo sapiens), sequence (Q12809 whole entry, looked up): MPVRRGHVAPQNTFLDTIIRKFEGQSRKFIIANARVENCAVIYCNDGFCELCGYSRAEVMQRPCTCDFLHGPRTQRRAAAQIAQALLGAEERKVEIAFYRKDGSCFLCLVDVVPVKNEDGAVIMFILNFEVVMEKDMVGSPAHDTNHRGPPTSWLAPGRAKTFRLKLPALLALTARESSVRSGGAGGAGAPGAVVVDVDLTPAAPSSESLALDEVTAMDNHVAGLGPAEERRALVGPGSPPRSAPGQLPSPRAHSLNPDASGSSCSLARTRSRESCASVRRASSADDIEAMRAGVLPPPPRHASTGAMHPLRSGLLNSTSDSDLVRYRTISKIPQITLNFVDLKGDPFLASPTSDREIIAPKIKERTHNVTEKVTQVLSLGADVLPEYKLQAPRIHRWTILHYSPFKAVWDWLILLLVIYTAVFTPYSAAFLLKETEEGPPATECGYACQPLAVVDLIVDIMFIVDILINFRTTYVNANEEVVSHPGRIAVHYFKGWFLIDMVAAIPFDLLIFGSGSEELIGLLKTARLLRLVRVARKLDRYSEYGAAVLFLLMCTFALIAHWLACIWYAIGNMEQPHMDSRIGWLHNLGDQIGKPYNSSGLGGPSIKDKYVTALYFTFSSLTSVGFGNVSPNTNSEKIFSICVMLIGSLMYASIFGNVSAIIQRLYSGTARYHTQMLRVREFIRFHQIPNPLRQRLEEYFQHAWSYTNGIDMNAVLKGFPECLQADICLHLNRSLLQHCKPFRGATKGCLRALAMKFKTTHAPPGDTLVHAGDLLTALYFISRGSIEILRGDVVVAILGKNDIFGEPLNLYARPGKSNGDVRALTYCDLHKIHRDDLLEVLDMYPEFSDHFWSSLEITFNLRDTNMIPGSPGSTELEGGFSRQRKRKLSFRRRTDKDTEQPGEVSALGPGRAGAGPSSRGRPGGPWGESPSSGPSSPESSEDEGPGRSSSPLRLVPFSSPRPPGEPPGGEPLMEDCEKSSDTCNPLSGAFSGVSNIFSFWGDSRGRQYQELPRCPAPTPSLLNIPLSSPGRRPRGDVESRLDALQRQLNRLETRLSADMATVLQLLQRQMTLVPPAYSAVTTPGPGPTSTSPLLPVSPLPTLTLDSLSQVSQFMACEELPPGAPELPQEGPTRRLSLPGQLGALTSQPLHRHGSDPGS
Cytochrome P450 2C19 (Homo sapiens), sequence (P33261 whole entry, looked up): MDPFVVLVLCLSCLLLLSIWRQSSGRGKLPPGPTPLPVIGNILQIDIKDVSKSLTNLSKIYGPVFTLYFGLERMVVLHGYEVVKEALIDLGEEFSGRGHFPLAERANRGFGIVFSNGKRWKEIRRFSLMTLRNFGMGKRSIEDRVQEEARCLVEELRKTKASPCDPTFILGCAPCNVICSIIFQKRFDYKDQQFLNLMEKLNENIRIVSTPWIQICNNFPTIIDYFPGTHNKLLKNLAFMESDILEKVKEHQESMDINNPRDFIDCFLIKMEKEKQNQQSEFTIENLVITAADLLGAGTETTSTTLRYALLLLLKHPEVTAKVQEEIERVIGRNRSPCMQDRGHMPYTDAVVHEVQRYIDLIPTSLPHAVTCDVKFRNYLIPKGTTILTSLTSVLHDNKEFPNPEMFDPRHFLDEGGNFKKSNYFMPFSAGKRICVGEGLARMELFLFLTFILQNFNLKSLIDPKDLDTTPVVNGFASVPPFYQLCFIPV
Nuclear receptor subfamily 1 group I member 2 (Rattus norvegicus), sequence (Q9R1A7 whole entry, looked up): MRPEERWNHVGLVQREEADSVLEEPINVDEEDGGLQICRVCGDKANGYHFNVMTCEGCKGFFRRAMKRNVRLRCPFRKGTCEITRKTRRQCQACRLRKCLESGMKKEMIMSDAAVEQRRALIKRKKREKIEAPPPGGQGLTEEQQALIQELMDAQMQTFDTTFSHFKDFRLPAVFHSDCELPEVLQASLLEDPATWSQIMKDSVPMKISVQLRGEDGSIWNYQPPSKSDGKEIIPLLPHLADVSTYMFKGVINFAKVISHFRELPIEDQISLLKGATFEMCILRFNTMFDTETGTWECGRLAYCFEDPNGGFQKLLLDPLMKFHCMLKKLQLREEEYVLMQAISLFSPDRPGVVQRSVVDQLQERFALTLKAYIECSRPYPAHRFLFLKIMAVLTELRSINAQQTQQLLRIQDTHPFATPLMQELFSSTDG

As to `O=C1c2ccccc2C(=O)C1c1ccc2ccccc2n1`, the Potency result in assay [1], in assay [3] and in [6] was “inactive” each time. Moreover, the Potency was 9.59 µM (active) in assay [2], 6.05 µM (active) in assay [4], 1.91 µM (active) in assay [5] and 3.14 µM (active) in assay [7].
As to `O=C(c1ccc(Cl)cc1)c1ccc(Cl)cc1`, the Potency result in assay [8], in assay [2], in assay [3], in assay [4], in assay [6] and in assay [9] was “inactive” throughout. Moreover, the Potency entry in assay [10] was “inactive”. The Potency in assay [7] is 1 µM (active).
For `O=C(NC1CCN(CCc2c[nH]c3ccccc23)CC1)c1ccccc1`, the Potency result in assay [1], in [2], in [3], in [5], in [7] and in assay [12] was “inactive” throughout. For the same compound, the Potency entry in assay [13] was “inactive”. Besides, in [11], the max activation was -9.19%. Moreover, the Potency was 1.95 µM (active) in [6] and 4.77 µM (active) in assay [9].
Take `CC(C)(C(=O)O)c1ccc(C(O)CCCN2CCC(C(O)(c3ccccc3)c3ccccc3)CC2)cc1` (stereo not given): the Potency result in [8], in assay [2], in [3], in assay [4] and in assay [5] was “inactive” each time.
On to `CC(C(=O)O)c1ccc2c(c1)Cc1cccnc1O2` (stereo not given), for which the Potency entry in assay [8], in assay [1], in assay [3], in assay [6], in assay [7] and in assay [12] was “inactive” each time. The Potency result in [9] and in [10] was “inactive” each time. In addition, the max activation in assay [11] was -0.373%.
Turning to `O=C(Cl)c1ccc(F)c(Cl)c1`, the Potency result in assay [8], in assay [1], in assay [3], in assay [5], in assay [7] and in [13] was “inactive” in each case. Moreover, the Potency entry in assay [10] was “inactive”.
For `CC(=O)Nc1cccc(N)c1`, the Potency entry in assay [8], in assay [1], in assay [3], in assay [5] and in [9] was “inactive” throughout. The Potency in [7] is 57.2 µM (active).
Consider `CCC(C(=O)O)c1ccc(N2Cc3ccccc3C2=O)cc1` (stereo not given), for which the Potency entry in assay [8], in assay [1], in assay [3], in [9] and in assay [10] was “inactive” each time. The Potency was 4.73 µM (active) in assay [5], 15.5 µM (active) in [6] and 21.9 µM (active) in [7].
Regarding `CC(C)C/C=C(\C=O)c1ccccc1`, the Potency result in [8], in assay [1], in assay [3] and in assay [6] was “inactive” in each case. Further, the Potency in [5] was 30.6 µM (active); in [7], 17.8 µM (active); in assay [12], 35.6 µM (active); in [13], 39.9 µM (active); in assay [10], 35.6 µM (active).
Consider `Oc1ccc(CCNCCCCCCNCCc2ccccc2)cc1O`, for which the Potency entry in [1], in assay [3], in [4], in assay [5], in [13] and in [10] was “inactive” in each case. In addition, the Potency in assay [6] was 15.5 µM (active).
`CCn1nc(Cc2ccccc2)cc1C1CCN(C[C@H]2C[C@H](N(C)[C@@H](C(=O)O)C(C)C)C[C@@H]2c2cccc(F)c2)CC1`: the Potency entry in assay [1], in assay [2], in [3] and in assay [5] was “inactive” each time. For the same compound, the Potency in assay [9] was 13.8 µM (active).
For `O=C(O)c1cccc(C(=O)O)c1C(=O)O`, the Potency result in assay [8], in [1], in assay [3], in assay [4], in assay [5] and in assay [13] was “inactive” throughout. Besides, the Potency result in [9] and in assay [10] was “inactive” in each case. Further, the Potency in assay [7] was 71.7 µM (active).
